# Assay outcomes as filed in PubChem BioAssay.
# Sampled rows, rich in hits. Any-hit rate of the full collection: about 27%.
# CYP2C9 inh: blockers of cytochrome P450 2C9 activity – biochemical, luminescence, ADME assay, primary screen; P11712; CYP2C9 Supersomes, luciferin-H conversion; inhibition, % at 5 µM; 20% of 96,000 active; AID 777, 2007;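 active = blocking of liver enzyme CYP2C9 beyond about 50% at 5 µM, limit read from the data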
# Target sequence (P11712 whole entry, looked up): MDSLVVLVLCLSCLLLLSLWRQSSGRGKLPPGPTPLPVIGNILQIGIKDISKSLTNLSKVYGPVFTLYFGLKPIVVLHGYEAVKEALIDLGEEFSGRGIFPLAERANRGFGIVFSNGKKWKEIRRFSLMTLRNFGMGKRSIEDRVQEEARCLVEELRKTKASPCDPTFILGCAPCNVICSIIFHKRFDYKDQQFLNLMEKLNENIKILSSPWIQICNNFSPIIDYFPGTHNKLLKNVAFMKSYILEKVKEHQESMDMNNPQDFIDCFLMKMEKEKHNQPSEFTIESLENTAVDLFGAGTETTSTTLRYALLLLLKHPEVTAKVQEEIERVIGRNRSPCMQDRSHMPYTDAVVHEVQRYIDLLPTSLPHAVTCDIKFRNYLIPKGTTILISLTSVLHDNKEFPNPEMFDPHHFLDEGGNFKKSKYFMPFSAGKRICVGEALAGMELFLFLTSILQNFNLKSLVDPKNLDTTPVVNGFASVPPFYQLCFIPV
# CYP2C19 act: human CYP2C19 activators, primary screen, biochemical, luminescence; Cytochrome P450 2C19 (Homo sapiens), P33261; recombinant CYP2C19, luciferin-H EGE luminescence; hits give high values; 0 = fully inhibited enzyme, 1 = untreated enzyme; activation factor at 5 µM; 96,000 tested, under 10 active; AID 1025, 2008;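 active = activation factor of at least 2 at 5 µM in the primary screen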;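 also: 0 = wells with 2.5 mM tranylcypromine and 1 = vehicle-only wells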
# sEH act: soluble epoxide hydrolase activators, primary screen, biochemical, human sEH. activation, % at 2 µM. 0.04% of 91,000 active. Bifunctional epoxide hydrolase 2 (Homo sapiens), P34913. purified human sEH enzymatic activity, activator screen; in the data active = activation above about 37%
# CYP2C19 inhib: blockers of cytochrome P450 2C19 activity – biochemical, luminescence, ADME assay, primary screen | CYP2C19 Supersomes, luciferin-H EGE luminescence, 30 min | inhibition, % at 5 µM | P33261 | 21% of 96,000 active;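 active = CYP2C19 inhibition above a set limit at 5 µM in the primary screen, cut at about 50% in these data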;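 also: plate controls were negative control wells for no effect and 2.5 mM tranylcypromine positive control for full effect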
# CYP2C9 act: human CYP2C9 activators, primary screen, biochemical, luminescence; activation factor at 5 µM; recombinant CYP2C9, luciferin-H conversion; hits give high values; factor 1 = untreated enzyme, 0 = blocked; AID 1024, 2008; Cytochrome P450 2C9 (Homo sapiens), P11712; 1.4% of 96,000 active;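 active = activation factor of 2 or more for CYP2C9 at a 5 µM dose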;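 also: 0 = sulfaphenazole-blocked wells and 1 = vehicle-only wells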
# sEH inh: soluble epoxide hydrolase inhibitors, primary screen, biochemical, human sEH | Bifunctional epoxide hydrolase 2 (Homo sapiens), P34913 | recombinant human sEH enzymatic activity assay | 0.34% of 91,000 active | inhibition, % at 2 µM | AID 707, 2007; in the data active = inhibition above about 80%
# An asterisk follows results filed as active; nt = no result shown.
SMILES,CYP2C9 inh,CYP2C19 act,sEH act,CYP2C19 inhib,CYP2C9 act,sEH inh
Brc1ccc(-c2noc(CCc3ccccc3)n2)o1,10,0.5,-4,47,0.9,1
COCC(C)OC(=O)c1c(N)n(CC(C)C)c2nc3ccccc3nc12 (stereo unspecified),50,0.8,-4,17,0.5,0
Cc1cc(C)cc(OCC(=O)OCC(=O)NCc2ccco2)c1,-48,0.7,7,34,1.5,-4
C=CCOc1nc2c(c(=O)n(Cc3ccc(Cl)cc3)c(=O)n2C)n1C,15,0.7,nt,34,0.8,nt
COc1ccccc1CN1C(=O)C2CC=CCC2C1=O (stereo unspecified),-17,0.7,8,30,1.2,-7
Cc1nc(SCC(=O)NCc2ccco2)c2oc3ccccc3c2n1,89*,0.1,nt,89*,0.1,nt
CC1CC(=O)N(CC(=O)NCc2ccc3c(c2)OCO3)c2ccccc2S1 (stereo unspecified),42,0,-14,100*,0.6,12
COc1ccc(-c2noc(-c3ccc(Br)o3)n2)cc1OC,-8,1,-5,4,1.1,8
CCOC(=O)CCNC(=O)c1ccccc1Br,3,0.8,nt,20,1,nt
O=C(CN1CCN(Cc2ccccc2)CC1)c1c[nH]c2ccccc12,27,0.9,5,13,0.7,-5
OC(Cn1cncn1)(c1ccccc1)c1ccccc1,76*,0.5,8,51*,0.2,-6
COc1ccc(S(=O)(=O)N(CC(=O)O)c2ccccc2)cc1,8,1.1,-1,-10,0.9,0
COc1ccc(C2c3cc(OC)c(OC)cc3CCN2C2CC(=O)N(c3ccccc3)C2=O)cc1OC (stereo unspecified),50,0.8,-14,16,0.5,15
CCC(=O)N1CCN(c2ccccc2NC(=O)c2cccc(C)c2)CC1,71*,0.2,-4,77*,0.3,7
N#Cc1c(-c2ccco2)nc(SCc2ccc(F)cc2)[nH]c1=O,63*,0.7,-10,26,0.4,14
CCOc1cc(CNc2ccc(O)cc2)cc(Br)c1OCc1ccccc1F,-14,0.7,-12,34,1.1,14
COC(=O)[C@H](CCSC)NC(=O)N1CCC(C)CC1,96*,0,6,97*,0,-4
COc1ccc(OC)c(N2Cc3ccccc3C2)c1,nt,nt,10,nt,nt,-6
O=C(CSc1nncs1)N1c2ccccc2Sc2ccccc21,37,0.4,nt,62*,0.6,nt
CC(=O)N1C2CCCCC2S[C@H]2CCCCC21 (stereo partly specified),31,1,-5,0,0.7,5
COC(=O)c1sc(NC(=O)C2CCCCC2C(=O)O)c(C(=O)OC)c1C (stereo unspecified),93*,1.1,nt,-5,0.1,nt
Cc1ccccc1Nc1nc(CSc2nnnn2-c2ccccc2)cs1,51*,0.1,14,94*,0.5,-16
COC(=O)c1ccc(NC(=O)c2ccc(C)cc2)o1,3,1,-7,0,1,5
CC(=O)C1=C(O)C(=O)N(c2ccc(C(=O)O)cc2)C1c1ccccc1 (stereo unspecified),0,0.9,9,5,1,-8
Cn1c(=O)c2c(nc(SCCCC#N)n2Cc2c(F)cccc2Cl)n(C)c1=O,59*,0.9,-2,14,0.4,1
SMILES,CYP2C9 inh,CYP2C19 act,sEH act,CYP2C19 inhib,CYP2C9 act,sEH inh
Cc1cc2c(cc(C(=O)NCc3cccnc3)n2Cc2ccc(Cl)cc2)o1,91*,0.1,nt,91*,0.1,nt
CCOC(=O)C1=C(C)N=C2SC(C)C(=O)N2C1c1ccc(C(=O)OC)cc1 (stereo unspecified),58*,0.3,-4,73*,0.4,5
CCOc1nc(NC2CCCCC2)nc(NC(C)(C)C)n1,nt,nt,5,nt,nt,-2
Cc1ccc(NC(=O)C2(c3ccccc3)CC2(Cl)Cl)cc1C (stereo unspecified),30,0.3,2,74*,0.7,-5
CC(=O)N1CN(Cc2ccccn2)Cc2c1sc1c2CCCC1,14,0.7,-2,27,0.9,2
CCN(CC(O)Cn1c2ccccc2c2ccccc21)S(=O)(=O)c1ccc(C)cc1 (stereo unspecified),90*,0,-1,99*,0.1,0
O=C(CN(CCc1ccccc1)C(=O)CNS(=O)(=O)c1ccccc1)NCc1ccco1,10,0.8,-16,20,0.9,15
C=C(C)n1c(=O)[nH]c2ccccc21,-15,1.2,3,-19,1.1,-6
Cc1noc(/C=C/c2ccco2)c1S(=O)(=O)N1CCC(C(=O)NCc2ccco2)CC1,21,1,nt,4,0.8,nt
CC(=O)c1ccc(NS(=O)(=O)c2ccccc2)cc1,79*,0.4,11,61*,0.2,-11
O=C(NCc1ccccc1)c1ccc2c(c1)OCCO2,31,0.2,nt,85*,0.7,nt
Cc1noc(C)c1COC(=O)CCCc1c[nH]c2ccccc12,81*,0.1,nt,93*,0.2,nt
Cc1cc(C)n(CC(O)Cn2c3ccc(Br)cc3c3cc(Br)ccc32)c(=O)n1 (stereo unspecified),69*,0.7,3,31,0.3,-5
Cc1cc(S(=O)(=O)Nc2ccc(F)cc2)c(C)s1,51*,0.2,-2,84*,0.5,0
CCOc1ccc(OCC)c(NC(=O)c2ccc(CNc3c(N4CCOCC4)c(=O)c3=O)cc2)c1,26,0.8,3,21,0.7,-5
Cc1cccc(-n2c(SCc3cc(=O)n4c(C)cccc4n3)nc3[nH]ncc3c2=O)c1,-2,0.7,18,28,1,-21
O=C(NCCCN1CCOCC1)[C@@H]1CSC2c3ccccc3C(=O)N21 (stereo partly specified),-18,1.1,0,-6,1.2,1
CCOC(=O)C1CN(S(=O)(=O)c2ccc(OC)cc2)c2cc(S(=O)(=O)CC)ccc2O1 (stereo unspecified),58*,0.5,-28,50*,0.4,29
CSCCC(NS(=O)(=O)c1ccc2c(c1)oc(=O)n2C)C(=O)NC1CCCCC1 (stereo unspecified),-8,0.3,16,72*,1.1,-16
Cc1cccc(C)c1NC(=O)c1c(-c2ccccc2)noc1C,10,0.6,nt,43,0.9,nt
CCCN(CCC)CCNS(=O)(=O)c1ccc2c(c1)oc(=O)n2C,-7,1.1,-7,-7,1.1,10
O=C(CCn1c(=O)oc2ccccc21)N1CCOCC1,-10,1.1,-4,-10,1.1,4
Cc1cccc(-n2cnc(C(=O)NC3CCCCCC3)c2)n1,-54,0.7,-14,26,1.5,12
